Assay outcomes from PubChem BioAssay.
Only some compounds are listed: those with a hit (about 4% of all), similar ones and a draw of the others.
KKLEB tox = cytotoxicity in KKLEB CF airway cells, primary screen, cytotoxicity control for CF NF-kB inhibitor project, cell-based, uHTS, fluorescence assay plates. KKLEB CF airway cells viability, ATPlite luminescence, overnight; stronger effect = lower value; cells stimulated with P. aeruginosa culture filtrate. activity change (cytotoxicity), % at 5 µM. actives 0.36% (n = 360,000);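 active = corrected activity change at or below -50% at 5 µM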
TROY signal inh = inhibitors of TROY-driven NF-kB signaling, primary screen, Q293 LMP1-TROYcd cells, NF-kB luciferase, uHTS; Q293 LMP1-TROYcd NF-kB luciferase reporter, 4 h; inhibition, % at 10 µM; actives 0.98% (n = 360,000);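 active = compounds whose plate-normalised and pattern-corrected inhibition of the luciferase reporter signal at the single screening dose is 50% or more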
HIF-2a inh = HIF-2a reporter inhibitors, primary screen, luminescence, 786-0 RCC cells; inhibition, % at 18.8 µM; AID 624352, 2012; 786-0 RCC cells HIF-2a reporter, luciferase luminescence, overnight; actives 0.72% (n = 360,000);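 active = inhibition of the luminescence signal of 40% or more relative to plate controls, in a single-dose primary screen at 18.75 µM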
Peg3 prom inh = Peg3 promoter-driven luciferase inhibitors, primary screen, cell-based, HeLa, luciferase luminescence; AID 588405, 2011; inhibition, % at 20 µM; actives 1.7% (n = 360,000); HeLa PEG-Prom luciferase reporter, overnight;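 active = inhibition of at least 50% at 20 µM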
TWEAK-Fn14 inh = inhibitors of TWEAK-Fn14 signaling, primary screen, luciferase reporter cells, uHTS. TWEAK-stimulated Fn14 reporter cells, luciferase luminescence, 8 h. inhibition, % at 10 µM. actives 2% (n = 360,000); in the data active = inhibition above about 50%
CF NFkB block = inhibitors of PAF-induced NF-kB signaling, primary screen, cell-based, GFP fluorescence, uHTS | KKLEB NF-kB-GFP reporter, GFP fluorescence overnight | inhibition, % at 5 µM | actives 0.86% (n = 360,000) | AID 588850, 2011;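 active = at least 50% inhibition at 5 µM, scaled per plate between neutral and stimulator controls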;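 also: PAF is a Pseudomonas aeruginosa culture filtrate used as stimulus; plate controls were PAF-stimulated DMSO wells for no effect and unstimulated DMSO wells for full effect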
Active calls of the source: *; . = not tested or not shown.

SMILES	KKLEB tox	TROY signal inh	HIF-2a inh	Peg3 prom inh	TWEAK-Fn14 inh	CF NFkB block
CCCCn1c(NC(=O)c2ccccc2)c(C#N)c2nc3ccccc3nc21	-10	68*	-20	38	64*	-27
COc1cccc(/C=N/NC(=O)c2nnn(-c3nonc3N)c2C(C)C)c1OCc1ccc(F)cc1	-4	62*	-14	8	63*	11
CC[N+]1(C)CCC(O)(c2ccc(OC)cc2)C(C(=O)c2ccc(OC)cc2)C1 (configuration not stated)	-20	-13	14	103*	11	50*
CCc1ccc(/C(C)=N/NC(=O)CNC(=O)/C=C/c2ccco2)cc1	-1	1	14	-4	66*	-18
C[C@H]1C[C@@H]2[C@H]([C@@H](O)C[C@@]3(C)[C@H]2CC[C@]3(O)C(=O)CO)[C@@]2(C)C=CC(=O)C=C12	20	16	17	-9	-6	74*
CC(=O)c1cccc(NC(=O)CNC(=O)c2sc3ccccc3c2Cl)c1	-1	-6	-48	-33	-25	8
Oc1ccc2ccccc2c1N=Nc1ccc(F)cc1	8	-42	-104	-55	-3	-17
CCN(CC)CCN(C(=O)c1ccc2c(c1)CCCC2)c1nc2ccc(F)cc2s1	-9	55*	-106	-82	36	3
Cc1ccc(S(=O)(=O)OCCC2=CC(=O)CCN2Cc2ccccc2)cc1	0	-4	3	-3	-2	-38
Cc1ccc(-n2nc3c(=O)n(CCCC(=O)N4CCC(C)CC4)nc(C)c3c2C)cc1	2	-16	18	19	4	-11
COC(=O)c1sc(-c2ccc(Cl)cc2)cc1NC(=O)c1ccccc1C(=O)O	6	-43	-67	-27	-1	5
COc1cc(SC)ccc1C(=O)Nc1ccc(C)cc1	-31	-17	-230	-250	14	3
C=CC[n+]1c(-c2ccc(C)cc2)csc1Nc1ccc(NC(C)=O)cc1	2	41	90*	20	51*	-13
COc1cc2cc(C(=O)NC(C)c3cccc4ccccc34)c(N)nc2cc1OC (configuration not stated)	.	8	-25	.	27	.
Oc1ccc(O)c(-c2cnns2)c1	4	0	4	-21	57*	18
N/C(Cc1ccc(Cl)cc1)=N\OC(=O)c1ccc2ccccc2c1	9	-36	-1	105*	-154	17
CCN=C1NN=C(c2cc(C)n(Cc3ccco3)c2C)CS1	4	-1	67*	39	48	-10
O=S(=O)(Nc1cccc2cccnc12)c1ccc(S(=O)(=O)N2CCCC2)cc1	14	28	7	50*	16	-13
CCN1CCc2nc(NC(=O)c3ccccc3)sc2C1	-13	50	-9	36	85*	-7
Cc1ccc(NC2CCCN(C(=O)CN3C(=O)c4ccccc4C3=O)C2)cc1C (configuration not stated)	0	0	10	8	-13	4
CCOC(=O)Nc1cc(C(=O)OCC)c(C)nc1C	8	.	5	11	76*	0
COc1ccc(CNC(=O)CN(C(=O)c2csnn2)c2ccccc2F)cc1	1	-3	-15	-4	4	-6
CC1(C)Cc2c(sc(NC(=O)COc3ccc(Cl)cc3)c2C#N)C(C)(C)N1	-2	-21	-3	8	101*	9
Cc1ccc(NC(=O)c2cc(S(=O)(=O)N3CCCC3)c[nH]2)c(C)c1	0	-1	6	-8	-13	-1
COc1ccc(C(=O)NC2CC2)cc1OC1CCN(Cc2cc(C)c(C)cc2C)CC1	2	16	11	12	88*	0
